Rows were chosen to be rich in hits. Some 2.4% of all compounds tested hit in one or more screens of this group.
FEN1 inh-1 – human FEN1 inhibition. P39748. Recombinant FEN1 flap cleavage, fluorescence, 15 min. Potency, µM (titrated, usually from 114 µM), for the others: at the top dose activity change, negative = inhibition, hits mostly inhibitors. 0.35% of 390,000 active. AID 588795; also: % is scaled to controls: 0 for no effect and ±100 for the full control effect; nearly all actives have a fitted effect of over 65% in size
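With each library titrated from low to high concentration, compounds met 10 nM FEN1 for 15 min at room temperature before 50 nM substrate was added; readings at 0 and 15 min fed four-parameter Hill curve fits.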
Pol eta inh-1 – blocks human DNA polymerase eta activity; Q9Y253; recombinant Pol eta, fluorescent DNA replication assay; Potency, µM (series often up to 114 µM), for inactives: at the top dose activity change, negative = inhibition, usual class: inhibitors; 1.2% of 390,000 active; also: % is scaled to controls: 0 for no effect and ±100 for the full control effect
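Pol eta at 10 nM preincubated with compounds 15 min at room temperature; reaction started with fluorescent substrate (50 nM final) and read kinetically at 0 and 10 min.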
POLB inh – blocks human DNA polymerase beta activity | Potency, µM (highest dose often 114 µM), without a hit: at the highest dose activity change, negative = inhibition, hits mostly inhibitors | Pol beta primer extension/strand displacement, fluorescence kinetic | 1.3% of 340,000 active | P06746; also: % is scaled to controls: 0 for no effect and ±100 for the full control effect
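Kinetic readout of DNA synthesis with strand displacement by Pol beta. Compound and 10 nM enzyme sit 15 min at room temperature; 50 nM substrate starts the reaction, read immediately and at 10 min.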
Pol iota inh – DNA polymerase iota (human) inhibition | AID 588590 | 1% of 390,000 active | Pol iota fluorescent replication assay, 10 min | Potency, µM (doses to about 115 µM), for the others: at the highest dose activity, negative = inhibition, hits mostly inhibitors | Q9UNA4
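Fluorescent replication assay read twice, at 0 min and 10 min after adding 50 nM (final) substrate. Enzyme (10 nM) and compounds were first incubated 15 min at room temperature; enzyme-free buffer wells were negative controls.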
WRN helicase inh – inhibitors of human WRN helicase; Q14191; WRN helicase unwinding, fluorescent forked duplex, kinetic; Potency, µM (doses to about 114 µM), without a hit: at the highest dose activity change, negative = inhibition, hits mostly inhibitors; 0.46% of 360,000 active; also: % is scaled to controls: 0 for no effect and ±100 for the full control effect; nearly all actives have a fitted effect of over 55% in size
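WRN at 20 nM final was preincubated with compound for 15 min at room temperature; reaction started with 100 nM forked duplex oligonucleotide carrying fluorophore and quencher plus 2 mM ATP (final). Unwinding followed kinetically by red fluorescence (ex 525/em 598 nm).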
Pol kappa inh-1 – blocks human DNA polymerase kappa activity; purified Pol kappa, fluorescent DNA synthesis assay, 10 min; Q9UBT6; AID 588579; 0.53% of 400,000 active; Potency, µM (highest dose often 107 µM), inactives show at the highest dose activity, negative = inhibition, actives largely listed as inhibitors; also: % is scaled to controls: 0 for no effect and ±100 for the full control effect
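Enzyme at 10 nM met test compounds for 15 min at room temperature. Substrate addition (50 nM final) began the reaction, which was monitored by fluorescence at 0 and 10 min.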
PGK validate – validation of Trypanosoma brucei phosphoglycerate kinase inhibitors; AID 686980; TbPGK coupled GAPDH assay, Kinase-Glo luminescence; 79% of 500 active; Potency, µM (titrated, usually from 57.5 µM), inactives show at the top dose activity change, negative = inhibition, most hits filed as inhibitors; shares compounds with Pol kappa inh-1; also: % is scaled to controls: 0 for no effect and ±100 for the full control effect; nearly all actives have a fitted effect of over 65% in size
POLI cherry-pick – Confirm cherry-picked inhibitors of human polymerase iota; Pol iota primer extension, TAMRA/BHQ fluorescence; 77% of 1,500 active; Potency, µM, actives largely listed as inhibitors; shares compounds with Pol kappa inh-1
Pol kappa inh-2 – confirmation of human DNA polymerase kappa inhibitors; 76% of 920 active; purified Pol-kappa, fluorescent strand-displacement substrate; Potency, µM, usual class: inhibitors; AID 720501; shares compounds with Pol eta inh-1
Pol eta inh-2 – confirmation of human DNA polymerase eta inhibitors; 64% of 2,600 active; shares compounds with Pol eta inh-1; AID 720502; Pol eta primer extension, TAMRA/BHQ fluorescence, 10 min; Potency, µM, usual class: inhibitors
FEN1 inh-2 – FEN1 inhibition, cherry-pick retest. Potency, µM, usual class: inhibitors. shares compounds with FEN1 inh-1. 79% of 880 active. FEN1 flap cleavage, TAMRA/BHQ2 fluorogenic DNA substrate. AID 720498; also: nearly all actives have a fitted effect of over 60% in size
The depositor's hits bear a star; ? = inconclusive; / = no result shown; [ ] = remark or other dose. Calls follow the shape of the dose curve; as a rule, active = well fitted curve in the direction sought with a large enough effect; inconclusive = small, poorly fitted or top-dose-only effect, or another doubt; inactive = no such curve, though single readings can be large; an effect the other way counts as inactive or inconclusive. Potency is read from the fitted curve at half-maximal effect.

SMILES	FEN1 inh-1	Pol eta inh-1	POLB inh	Pol iota inh	WRN helicase inh	Pol kappa inh-1	POLI cherry-pick	Pol eta inh-2	FEN1 inh-2	others
CC1=C/C(=C(\c2ccc(O)c(C)c2)c2ccccc2S(=O)(=O)O)C=CC1=O	3%	-7%	?	40%	17%	-5%	/	/	/
Cc1ccc(NC(=O)CN2C(=O)S/C(=C\c3ccc(C(=O)O)cc3)C2=O)cc1	26%	7%	39%	-5%	1%	-3%	/	/	/
O=C(O)c1cc(O)c2c(c1)C(=O)c1cccc(O)c1C2=O	?	50µM*	11µM*	40µM*	27µM*	50µM*	67*	76*	4.3*	Pol kappa inh-2=47*
C[n+]1ccnc2cc(Cl)ccc21	?	/	/	?	/	-64%	/	/	/
CNc1c2cccc(C)c2nc2c(C(=O)NCCN(C)C)cccc12	2.8µM*	3.5µM*	/	11µM*	-10%	8.9µM*	3*	38*	2.7*
CCN(CC)C(=O)COC(=O)c1cc(-c2ccco2)nc2ccccc12	?	40µM*	28µM*	14µM*	?	79µM*	47*	67*	/
CC(=O)OCCC(C)CCC=C(C)C (stereo not drawn)	/	/	/	/	/	-3%[60.1 µM]	/	/	/
COc1cccc(C2Nc3c(F)cc(Br)cc3C3C=CCC32)c1OC (stereo not drawn)	-2%	-7%	-15%	4%	-6%	-6%	/	/	/
Cn1nc(-c2ccc(OCC(=O)Nc3cccnc3)cc2)c2ccccc2c1=O	-3%	-4%	-10%	-6%	-3%	-8%	/	/	/
CCc1nnc(SCCSc2nnc(CC)n2N)n1N	-4%	0%	-8%	8%	-9%	-2%	/	/	/
CCN(c1ccccc1)S(=O)(=O)c1cc(C(=O)O)ccc1C	-7%	13µM*	13µM*	?	-31%[11.6 µM]	-30%	7.5*	9.5*	?	Pol kappa inh-2=5.3*
CN(C)CCCNc1ncnc2sc(-c3ccccc3)cc12	?	-18%	?	?	-16%	-1%	/	/	?
CCOc1cc(/C=N/NC(=O)c2ccc(-c3csc(Nc4ccc(C)cc4)n3)cc2)ccc1OCC(=O)O	50µM*	18µM*	5µM*	8.9µM*	50µM*	32µM*	30*	76*	54*	PGK validate=12µM*;Pol kappa inh-2=19*
Cc1cc2ccccc2n2c(SCC(=O)Nc3cccc(C(F)(F)F)c3)nnc12	-11%	/	30%	73%	/	-6%	/	/	/
O=C(CCc1ccccc1)NNC(=O)Nc1ccccc1	5%	-13%	-15%	8%	-3%	3%	/	/	/
Cc1cc(C)c(C)c(S(=O)(=O)ON2C(=O)c3ccccc3C2=O)c1C	-19%	-14%	3%	-16%	?	-8%	/	/	/
N#CCCn1c(=O)c(-c2cccc(C#N)c2)nc2cnc(N3CCOCC3)nc21	/	/	/	/	/	2%[60.1 µM]	/	/	/
N#CC(C#N)=C1C=C2C=C(N3CCCCCC3)CCC2CC1 (stereo not drawn)	?	50µM*	40µM*	45µM*	15µM*	?	42*	17*	67*
N=C1/C(=C\c2ccc(-c3cccc(C(=O)O)c3)o2)C(=O)N=C2SC=C(c3ccccc3)N12	32µM*	8.9µM*	20µM*	20µM*	40µM*	40µM*	30*	9.5*	67*
COc1cc(/C=C/c2nc3ccccc3c(=O)[nH]2)cc(Cl)c1O	?	?	?	33%	-35%	-1%	?	/	?
CC(C)N(C)C1CCN(S(=O)(=O)c2ccc3[nH]c(=O)ccc3c2)CC1	18%	-19%	-15%	17%	/	-7%[60.1 µM]	/	/	/
Cc1ccc(CN2C(=O)N/C(=C\c3cccn3-c3cccc(C(=O)O)c3)C2=O)cc1	?	8.9µM*	8.9µM*	14µM*	32µM*	50µM*	21*	27*	/
Cc1ccc(C)n1-c1cccc(C(=O)O)c1	/	/	1µM*	/	/	/	8.4*	0.17*	21*	Pol kappa inh-2=?
COc1ccc(/C=C2/SC(=S)N(c3ccc(S(=O)(=O)Nc4nccs4)cc3)C2=O)cc1	50µM*	25µM*	-22%	22µM*	?	50µM*	?	67*	60*
COc1ccc(OCCN(C)CC(=O)Nc2ccccc2SC)cc1	-3%	-17%	36%	74%	-5%	-15%	/	/	/
SMILES	FEN1 inh-1	Pol eta inh-1	POLB inh	Pol iota inh	WRN helicase inh	Pol kappa inh-1	POLI cherry-pick	Pol eta inh-2	FEN1 inh-2	others
C#CCOCCOCCOCCNc1nc(N2CCN(C(=O)[C@H]([C@@H](C)CC)n3cc([C@@H](N)CC(C)C)nn3)CC2)nc(N2CCN(C(=O)[C@H](CCCCN)n3cc([C@@H](N)C(C)CC)nn3)CC2)n1 (stereo partly drawn)	-2%	-11%	2%	?	4%	0%	/	/	/
CCN1/C(=C/C=C/c2oc3ccc(-c4ccccc4)cc3[n+]2CC)Oc2ccc(-c3ccccc3)cc21	32µM*	?	79µM*	?	4.7µM*	?	30*	21*	27*	Pol kappa inh-2=38*
CC1OC(OCC2OC(Oc3c(-c4ccc(O)cc4)oc4cc(O)cc(O)c4c3=O)C(O)C(O)C2O)C(O)C(O)C1O (stereo not drawn)	?	10µM*	?	?	?	28µM*	42*	60*	/	PGK validate=5.2µM*
Cc1cc2[nH]c3c4ccccc4nc(C)c3c2cc1C	?	-19%	/	14µM*	22%[11.6 µM]	79µM*	42*	/	6.7*
O=C(O)C(c1ccccc1)N1C(=O)/C(=C\c2ccc(O)c(O)c2)SC1=S (stereo not drawn)	?	3.2µM*	4µM*	?	32µM*	7.1µM*	15*	4.8*	30*	Pol kappa inh-2=2.7*
COc1ccc(OC)c2c(C)ccnc12	-7%	/	/	-10%	/	6%	/	/	/
